A3A deaminase – blocks human APOBEC3A ssDNA deamination; inhibition, % at 20 µM; AID 493011; 330,000 compounds, 0.41% hits; recombinant A3A, FAM/TAMRA ssDNA deamination fluorescence; P31941;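 active = at least 40% inhibition at 20 µM here, with at most 30% in a related deaminase screen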
Wnt act – activators of Wnt/beta-catenin signaling | Wnt/beta-catenin reporter cell assay, activator, plate reader | activation, % at 9.35 µM | 300,000 compounds, 1.2% hits | AID 743398; in the data active = activation above about 30%, passing the limit was not always enough
A3G deaminase – blocks human APOBEC3G single-stranded DNA deamination | Q9HC16 | recombinant A3G, ssDNA deamination FAM/TAMRA fluorescence | inhibition, % at 20 µM | 330,000 compounds, 0.28% hits;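 active = inhibition of at least 40% at 20 µM, with no more than 30% in the related APOBEC3A deaminase screen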
Target sequence (Q9HC16 whole entry, looked up): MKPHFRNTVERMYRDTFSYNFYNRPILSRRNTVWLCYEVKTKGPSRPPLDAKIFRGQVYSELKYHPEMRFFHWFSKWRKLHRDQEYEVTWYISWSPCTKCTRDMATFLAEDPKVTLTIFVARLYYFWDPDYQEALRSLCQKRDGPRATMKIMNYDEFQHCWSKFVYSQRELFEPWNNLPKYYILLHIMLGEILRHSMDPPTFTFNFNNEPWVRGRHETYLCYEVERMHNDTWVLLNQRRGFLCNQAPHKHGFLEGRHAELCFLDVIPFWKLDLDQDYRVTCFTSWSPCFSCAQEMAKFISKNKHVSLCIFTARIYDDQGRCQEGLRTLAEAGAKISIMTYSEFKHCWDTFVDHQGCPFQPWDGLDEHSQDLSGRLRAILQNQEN
PHOSPHO1 inh – blocks human PHOSPHO1 phosphatase activity | Q8TCT1 | recombinant PHOSPHO1, absorbance phosphatase assay | inhibition, % at 13.3 µM | 290,000 compounds, 1.1% hits | AID 1565; in the data active = inhibition above about 60%
esBAF inh – inhibitors of esBAF chromatin remodeling in mouse ES cells. 350,000 compounds, 2% hits. reporter increase, % at 12.5 µM. Bmi1-luciferase knock-in reporter, 24 h; 100% = twice the neutral-well signal; in the data active = activation above about 40%;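 also: a rise in the Bmi1 reporter signal indicates esBAF inhibition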
MITF act – MITF TRPM1 promoter activation in melanoma cells; SK-MEL-5 TRPM1-promoter luciferase, 24 h; % of positive control, neutral wells = 0; activation, % at 12.5 µM; 300,000 compounds, 0.75% hits;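 active = mean activation of at least 80% with every replicate also reaching 80%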
APOBEC3G confirm – APOBEC3G (human) deaminase inhibition, confirmed; shares compounds with A3G deaminase; recombinant A3G ssDNA deaminase, UDG/FAM-TAMRA fluorescence; inhibition, % at 20 µM; 890 compounds, 72% hits; AID 493152;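 active = inhibition reaching a set limit in any replicate at 20 µM, the limit being 80% of the first screen's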
UDG A3G counter – inhibits E. coli UDG, flagging false APOBEC3G inhibitors; shares compounds with A3G deaminase; inhibition, % at 20 µM; 710 tested, under 10 active; UDG counterscreen, FAM/TAMRA oligo fluorescence;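 active = compounds giving 40% or more inhibition at 20 µM in any one of the three replicates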;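 also: inhibitors lower the FAM signal released by uracil excision and alkaline cleavage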
Numbers stand for hits; - = inactive; . = not tested or not shown. The list is not random: actives were taken first. Their share in the collection is about 3.6%.

SMILES	A3A deaminase	Wnt act	A3G deaminase	PHOSPHO1 inh	esBAF inh	MITF act	APOBEC3G confirm	UDG A3G counter
CCOc1ccc(Nc2nc3cc(S(=O)(=O)N(CC)CC)ccc3o2)cc1	-	.	50	-	-	-	62	-
CO[C@H]1CN(C)C(=O)c2ccc(NC(=O)NC(C)C)cc2OC[C@@H](C)N(CC2CC2)C[C@@H]1C	.	.	.	.	-	.	.	.
Nc1nnc(SC2CC(=O)N(c3ccccc3)C2=O)s1 (stereo not drawn)	-	.	41.7	97.6	-	-	-	.
COC(=O)c1ccc(/C=N/Nc2nc(-c3ccc(C)cc3)cs2)cc1	-	.	45	-	-	-	-	.
Cc1ccc(S(=O)(=O)Nc2ccc3c(c2)CC(=O)N([C@@H](C)CO)C[C@@H](C)[C@H](CN(C)CC2CC2)O3)cc1	.	.	.	.	-	.	.	.
O=S(=O)(Nc1ccc(Cl)cc1)c1ccc(N2CCOCC2)c(NC(=S)NC2CC2)c1	-	-	46	-	-	-	32	-
Cc1noc(C)c1S(=O)(=O)N1CCCC(C(=O)NCc2ccccn2)C1 (stereo not drawn)	-	.	49.0	-	.	-	-	.
C=C(C)C(=O)Nc1cccc(C2=NOC3(C2)C[C@H](C(N)=O)N(C(=O)CC)C3)c1 (stereo partly drawn)	-	.	88	-	-	-	92	.
c1ccc2nc(N3CCCC3)c(N3CCCC3)nc2c1	-	.	-	-	.	-	.	.
O=C(COc1ccc(Br)cc1)N(Cc1ccccc1)c1ccccn1	-	.	-	-	.	-	.	.
O=c1oc(-c2ccc([N+](=O)[O-])cc2)nc2ccccc12	-	-	-	-	.	.	.	.
Cc1ccc(/C=N/n2c(-c3cccnc3)n[nH]c2=S)s1	-	-	55	-	.	-	71	-
C[C@@H]1CN([C@@H](C)CO)C(=O)c2cc(N(C)C)ccc2O[C@@H]1CN(C)Cc1ccc(C(F)(F)F)cc1	.	.	.	.	-	.	.	.
O=C(Nc1ncc(Cc2ccccc2)s1)c1cccs1	-	.	-	-	-	-	.	.
COc1ccc(NC(=O)N(C)C[C@@H]2Oc3ncccc3C(=O)N([C@H](C)CO)C[C@@H]2C)cc1	.	.	.	.	-	.	.	.
C[C@H](CO)N1C[C@H](C)[C@H](CN(C)C(=O)C2CC2)Oc2ncc(C#CC3CCCC3)cc2C1=O	.	.	.	.	-	.	.	.
CCS(=O)(=O)c1ccc2oc(Nc3ccc(C(C)C)cc3)nc2c1	-	.	68	82	-	-	78	-
O=C1c2c(O)cccc2Cc2cccc(O)c21	-	-	67	.	-	.	78	-
CCC1=NNc2cccc3c(OC)ccc1c23	-	.	60	-	.	.	73	.
S=c1[nH]nc(-c2ccco2)n1-c1ccc(Br)cc1	-	-	42.0	.	.	.	69.0	-
CCOC(=O)c1ccc(S(=O)(=O)Nc2cc(S(=O)(=O)N3CCOCC3)ccc2O)cc1	-	-	52	.	-	-	27	-
COc1cccc2cc(-c3cn4cccc(C)c4n3)c(=O)oc12	-	-	-	.	-	-	.	.
C/C(=N\NC(=O)C(=O)N/N=C(\C)c1cccc(O)c1)c1cccc(O)c1	-	-	58	-	-	-	-	.
CN(C)S(=O)(=O)c1ccc2c(c1)c(=O)c(C(=O)NCCCN1CCCCCC1)cn2C	-	-	52	-	-	-	-	.
Cc1cccc(N2CCN(C(=S)c3ccccc3)CC2)c1	-	-	-	-	-	-	.	.
SMILES	A3A deaminase	Wnt act	A3G deaminase	PHOSPHO1 inh	esBAF inh	MITF act	APOBEC3G confirm	UDG A3G counter
O=C(Cc1ccc(Cl)cc1Cl)Nc1cccc(S(=O)(=O)Nc2ccccc2F)c1	-	-	55.9	73.6	-	-	73.9	-
COc1ccccc1NS(=O)(=O)c1ccc(O)cc1	-	.	81.2	-	-	-	-	.
Cc1cc(SC2CCOC2=O)nc2ccccc12 (stereo not drawn)	-	-	-	-	.	-	.	.
N/C(=N\OC(=O)c1ccc2ccccc2c1)c1cccc([N+](=O)[O-])c1	-	-	-	-	-	-	.	.
Clc1ccccc1-c1nnc2sc(-c3ccc4c(c3)OCO4)nn12	-	.	53	79	-	-	40	-
CCn1c(=O)c2c3c(sc2n2c(=S)[nH]nc12)CCC3	-	.	59	102	.	-	88	-
